In PubChem BioAssay AID1209 (Sanford-Burnham Center for Chemical Genomics, 2008):
About 810 (0.43%) of roughly 190,000 compounds were called active. Rule as the data show it: active = inhibition above about 50%; inactive = the rest. For the sample, actives were picked, then their nearest neighbours and some compounds at random.

The compounds below were run against Mannose-6-phosphate isomerase (Homo sapiens) (UniProt P34949) (assay: MPI enzyme activity inhibition – biochemical, fluorescence intensity, coupled assay, primary screen (AID 1209;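 also: plate controls were DMSO vehicle for no effect and wells lacking substrate for full effect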)). Settings: purified PMI enzyme, at 20 µM, active compounds read high.
Sequence of Mannose-6-phosphate isomerase (Homo sapiens) (P34949 whole entry, looked up): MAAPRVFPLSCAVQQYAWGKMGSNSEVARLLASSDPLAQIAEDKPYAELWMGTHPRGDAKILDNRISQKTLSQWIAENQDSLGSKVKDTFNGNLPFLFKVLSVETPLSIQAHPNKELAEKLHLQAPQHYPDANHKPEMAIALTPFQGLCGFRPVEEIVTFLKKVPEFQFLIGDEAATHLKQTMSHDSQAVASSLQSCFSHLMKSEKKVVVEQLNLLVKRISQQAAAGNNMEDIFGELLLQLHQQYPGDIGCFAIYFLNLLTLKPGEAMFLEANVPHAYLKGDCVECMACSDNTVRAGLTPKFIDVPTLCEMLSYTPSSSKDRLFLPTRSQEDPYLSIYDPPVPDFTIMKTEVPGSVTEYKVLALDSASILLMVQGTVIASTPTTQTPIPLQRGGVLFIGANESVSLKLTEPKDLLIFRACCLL

Compound	inhibition
COc1ccc2c(=O)c(-c3ccccc3)coc2c1	52.5% (active)
Cc1ccc(NC(=O)C2=C(O)c3sccc3N(C)S2(=O)=O)cc1	1.9% (inactive)
COc1ccc(NC(=S)NN2CCN(C)CC2)cc1OC	22.9% (inactive)
COC(=O)Cc1c(C)nc2nc(-c3ccco3)[nH]n2c1=O	-34.2% (inactive)
Oc1ccc(/C=N/n2c(-c3ccco3)csc2=Nc2cccnc2)c(O)c1	-1.6% (inactive)
Cc1nc2[nH]c(=S)n(C)c(=O)c2nc1C	-17.3% (inactive)
CCOC(=O)c1cc(C(C)=O)c(=O)[nH]c1C	2.7% (inactive)
O=[N+]([O-])c1ccc(N2CCN(S(=O)(=O)c3ccc4ccccc4c3)CC2)cc1NCC1CCCO1 (centres undefined)	5.7% (inactive)
CCN(CC(=O)NCCc1ccc(S(N)(=O)=O)cc1)Cc1nc2cc(OC)c(OC)cc2c(=O)[nH]1	-4.3% (inactive)
O=C(O[C@@H]1OC2COC(=O)c3cc(O)c(O)c(O)c3-c3c(cc(O)c(O)c3O)C(=O)O[C@@H]([C@H]1O)[C@@H]2O)c1cc(O)c(O)c(O)c1	49.1% (inactive)
CCOC(=O)NC(=O)/C(C#N)=C\c1ccccc1	52.6% (active)
NC1=NC(=Nc2ccc(Br)cc2)c2ccccc21	-7.2% (inactive)
COC(=O)C1Sc2[nH]c(=O)sc2C2c3ccccc3OC(=O)C12 (centres undefined)	10.6% (inactive)
COc1cccc(CNc2ccc(S(N)(=O)=O)cc2)c1OC	6.1% (inactive)
O=Cc1cn(CCC(=O)O)nc1-c1cccc(Br)c1	-4.6% (inactive)
Cc1nnc(NC(=O)c2ccc3ccccc3n2)s1	-23.8% (inactive)
Nn1c(COc2ccc(Cl)cc2)nc2ccccc2c1=O	-0.6% (inactive)
Oc1c(Br)cc(Br)cc1C=NCc1ccc(F)cc1	-4.2% (inactive)
Fc1ccc(NC(=S)Nc2cccc3cnccc23)cc1	10.9% (inactive)
CCOc1ccc(OCC(=O)OCn2c(SC)nnc(C)c2=O)cc1	15.9% (inactive)
O=C(NN1C(=O)C2C3C=CC(C3)C2C1=O)c1ccncc1 (centres undefined)	-0.6% (inactive)
O=C(O)CNC(=O)CC1S/C(=N/N=C/c2ccccc2O)NC1=O (centres undefined)	-8.1% (inactive)
COC(=O)c1c(NC(=S)Nc2cc(OC)c(Cl)cc2OC)sc2c1CCCCC2	25.1% (inactive)
N#Cc1c(N2CCN(c3ccc(F)cc3)CC2)nc(N)c2c(N)nc3c(c12)CC(=O)N3C1CC1	56.9% (active)
CC(C)c1ccc(/C=N/Nc2cc(N3CCOCC3)nc(N3CCOCC3)n2)cc1	77% (active)

Compound	inhibition
CCOc1ccc(NC(=S)Nc2cccc3cnccc23)cc1	64.9% (active)
CCC(O)c1c(-c2ccccc2)nn(C)c1Cl (centres undefined)	1.3% (inactive)
Oc1ccc(/C=N/N=C(c2ccccc2)c2ccccc2)c(O)c1O	67.9% (active)
CCOC(=O)Cc1cnc(N)s1	2.1% (inactive)
COc1cc2c(cc1/C=C/C(=O)O)OC(C)C2 (centres undefined)	9.4% (inactive)
COc1ccc2c(c1)-c1nc(NC(=O)c3ccco3)sc1CC2	23.9% (inactive)
COc1cc(C(=S)N2CCCC2)cc(Cl)c1O	4.8% (inactive)
CC[C@H](C)[C@@H](NC(=O)O[C@@H]1C(=O)c2cc(OC)ccc2O[C@H]1c1ccc(OC)c(Br)c1)C(=O)OC	11% (inactive)
Cc1cc(C)nc(Nc2n[nH]c(-c3ccccc3C)n2)n1	3.4% (inactive)
COc1ccccc1-n1c(=S)[nH]c2c(sc(=S)n2-c2ccccc2)c1=O	-4.5% (inactive)
O=C(CCCN1C(=O)/C(=C/c2ccccc2)SC1=S)Nc1cccc(O)c1	13% (inactive)
CCCCS(=O)(=O)Nc1ccc2cn[nH]c2c1	10% (inactive)
O=S(=O)(O/N=C1\CCCc2ccccc21)c1ccccc1	-1.2% (inactive)
CC(C)(C)c1nn(-c2ccccc2)c2nc(Cl)c(C=O)cc12	-1.5% (inactive)
CCN1CCc2c(C#N)c(NCc3ccccc3)nc(NCCO)c2C1	52.6% (active)
O=C(CCN1CCCCCC1)Nc1ccc(F)c(F)c1	-7.5% (inactive)
COc1ccc(-c2cc(=O)c3cc(OC)ccc3o2)cc1	-5% (inactive)
NC(=O)CSC1=Nc2ccccc2C2=NC(c3ccccc3)C(=O)N12 (centres undefined)	-8.5% (inactive)
CCOC(=O)c1[nH]c2ccc(OC)cc2c1NC(=O)/C=C/c1ccc2c(c1)OCO2	-2.7% (inactive)
Cc1ccc(N(C(=O)Cn2nnc3ccccc32)C(C(=O)NC2CCCCC2)c2cn(C)nc2C)cc1 (centres undefined)	-4.2% (inactive)
CCCCNC(=O)c1sc(=S)n2c1[nH]c(=O)c1ccccc12	16.1% (inactive)
COc1ccc(CNC(=O)c2cccc3c2C(=O)N(Cc2cccnc2)C3)cc1	4.4% (inactive)
CCOC(=O)C(=O)Nc1sc(C(=O)N2CCOCC2)c(C)c1C#N	2.7% (inactive)
CC(C(=O)Nc1ccccc1C(=O)O)n1c(C(F)(F)F)nc2ccccc21 (centres undefined)	1.2% (inactive)
